Source: PubChem BioAssay AID720566 (Broad Institute, 2013)
Results with a measured potency or affinity are listed apart. Activity calls are given as the source filed them.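 Rule for the calls: active = in all runs, an absorbance decrease of 25% or more of the average positive control decrease; inconclusive = runs conflict, with both active and inactive results; inactive = all runs inactive, opposite-direction effects included.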

The molecules below were run against Protein disulfide-isomerase A6 (Homo sapiens) (UniProt Q15084) (assay: inhibitors of ERp5-mediated insulin aggregation, dose response, biochemical, turbidity, absorbance 650 nm, cherry-picked samples (AID 720566;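 note: negative values mean less insulin aggregation so ERp5 inhibition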)). Conditions: Recombinant ERp5 insulin aggregation; series mostly up to 35 µM.
Chain of Protein disulfide-isomerase A6 (Homo sapiens) (Q15084 whole entry, looked up): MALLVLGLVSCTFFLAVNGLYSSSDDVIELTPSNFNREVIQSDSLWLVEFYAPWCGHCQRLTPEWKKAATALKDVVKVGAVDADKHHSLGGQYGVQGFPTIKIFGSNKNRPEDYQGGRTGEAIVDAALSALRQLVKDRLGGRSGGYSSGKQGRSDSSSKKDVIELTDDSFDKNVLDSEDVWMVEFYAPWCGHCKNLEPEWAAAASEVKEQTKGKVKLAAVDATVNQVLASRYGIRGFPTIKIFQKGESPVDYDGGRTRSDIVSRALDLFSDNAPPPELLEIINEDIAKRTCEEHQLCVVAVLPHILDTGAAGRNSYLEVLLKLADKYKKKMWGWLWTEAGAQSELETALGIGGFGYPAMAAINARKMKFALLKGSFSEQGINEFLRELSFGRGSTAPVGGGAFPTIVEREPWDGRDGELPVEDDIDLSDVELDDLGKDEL

outcome, inactive:
CCC(=O)Nc1ccc2c(c1)OC[C@H](C)N(Cc1cccnc1)C[C@H](C)[C@H](OC)CN(C)C2=O
C[C@H]1CN([C@@H](C)CO)C(=O)Cc2cc(NC(=O)Nc3cccc4ccccc34)ccc2O[C@H]1CN(C)C(=O)Nc1cccc2ccccc12
CN(CC(=O)Nc1ccc(F)c(F)c1F)C(=O)c1cc(-c2ccncc2)nc2ccccc12
COc1ccc2c3c([nH]c2c1)[C@H](CO)N(C(=O)c1ccc(F)cc1)CC31CCN(C(=O)Nc2cccc(F)c2)CC1
C[C@@H]1CCCCO[C@@H](CN(C)C(=O)CCC(F)(F)F)[C@@H](C)CN([C@@H](C)CO)C(=O)c2cc(NS(=O)(=O)c3ccc(Cl)cc3)ccc2O1
CC(C)C#Cc1ccc2c(c1)O[C@@H](CN(C)C(=O)C1CC1)[C@@H](C)CN([C@@H](C)CO)S2(=O)=O
COc1cccc(S(=O)(=O)N2CC3(CN(C(=O)Nc4cccc(F)c4)[C@H](CO)c4[nH]c5cc(OC)ccc5c43)C2)c1
C[C@@H]1CN([C@@H](C)CO)C(=O)c2cc(NS(=O)(=O)c3ccccc3)ccc2O[C@H]1CN(C)C(=O)Nc1ccc2c(c1)OCO2
Cc1ccc(NC(=O)COc2ccccc2)c(NC(=O)c2ccco2)c1
C[C@@H]1CN([C@@H](C)CO)S(=O)(=O)c2ccc(C#Cc3cccnc3)cc2O[C@H]1CN(C)C(=O)CN(C)C
Cc1ccc(S(=O)(=O)N(C)C)cc1NC(=O)COC(=O)C1(c2ccccc2)CC1
C[C@@H]1CN([C@@H](C)CO)C(=O)Cc2cc(NC(=O)Cc3ccccc3)ccc2O[C@@H]1CN(C)C(=O)Nc1ccc(C(F)(F)F)cc1
Cc1cccc(Oc2ccc(NS(=O)(=O)c3ccc(C)c(C(=O)O)c3)cc2)c1
CC(C)(C)c1cc(NC(=O)c2ccco2)no1
COCC#Cc1cnc2c(c1)C(=O)N([C@@H](C)CO)C[C@H](C)[C@@H](CN(C)C(=O)NC1CCCC1)O2
CCCNC(=O)C[C@@H]1C[C@H]2c3cc(NS(C)(=O)=O)ccc3O[C@H]2[C@@H](CO)O1
C[C@@H]1CN([C@@H](C)CO)C(=O)c2cc(Br)cnc2O[C@H]1CN(C)Cc1cccc(F)c1
O=C(NN=c1c(=O)c2ccccc2c1=O)c1ccccc1
C[C@@H]1CN([C@@H](C)CO)C(=O)Cc2cc(NS(=O)(=O)c3cccs3)ccc2O[C@H]1CN(C)C(=O)Nc1ccc(C(F)(F)F)cc1
C[C@H]1CN([C@@H](C)CO)C(=O)c2cccc(NC(=O)c3nc4ccccc4s3)c2O[C@@H]1CN(C)C(=O)Nc1ccc(C(F)(F)F)cc1
COc1ccc(S(=O)(=O)Nc2ccc3c(c2)C(=O)N([C@H](C)CO)C[C@H](C)[C@H](CN(C)C(=O)Nc2ccccc2)O3)cc1
